# In the supplement of paper PMC3342239:
# Counter-ions that a name gives are not always drawn.
# Test system: Saccharomyces cerevisiae
# Test: fraction of cells in G1 phase (DNA content, flow cytometry); higher = more cells with unreplicated DNA (G1 delay)
# Details: temperature: 30 C; YPD; JTY2953 pdr5 snq2 (sensitized); drug added to: cultures diluted from stationary phase; 6-7 h
# Procedure, shortened: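 S. cerevisiae grown in YPD at 30°C was exposed to library drugs. In one setup, overnight sensitized JTY2953 cultures were diluted 1∶200, given a final 20 µg/ml and fixed after 6–7 h, while other runs dosed dividing JTY2953 with fixation 6 h later or BY4741 with fixation 4.33 h later. Cells were ethanol-fixed, stained with SYTOX Green and analysed by flow cytometry at 10,000 events. The G1 fraction is the area of the Dean-Jett-Fox G1 peak divided by the summed G1 and G2/M areas.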
row,SMILES,fraction of cells in G1 phase
1,CC1(C)S[C@@H]2[C@H](NC(=O)COc3ccccc3)C(=O)N2[C@H]1C(=O)O [Pencillin v potassium] (57.2429 µM),0.461
2,C[C@H]1C[C@H]2[C@@H]3CCC4=CC(=O)C=C[C@]4(C)[C@@]3(F)[C@@H](O)C[C@]2(C)[C@@]1(O)C(=O)CO [Betamethasone] (39.6353 µM),0.508
3,CO[C@@H]1[C@H](OC(=O)/C=C/C=C/C=C/C=C/C(=O)O)CC[C@]2(CO2)[C@H]1[C@@]1(C)O[C@@H]1CC=C(C)C [Fumagillin] (43.6151 µM),0.518
4,CCCCNC(=O)NS(=O)(=O)c1ccc(C)cc1 [Tolbutamide] (73.9774 µM),0.505
5,O=C1CCC(N2C(=O)c3ccccc3C2=O)C(=O)N1 (centres undefined) [Thalidomide] (77.4486 µM),0.464
6,CCn1cc(C(=O)O)c(=O)c2cc(F)c(N3CCNC(C)C3)c(F)c21 (centres undefined) [Lomefloxacin HCl] (56.9223 µM),0.489
7,Cc1ccc(C(=O)c2ccc(CC(=O)O)n2C)cc1 [Tolmetin Na] (77.7328 µM),0.482
8,O=C1C(=O)c2ccccc2C(O)=C1C1CCC(c2ccc(Cl)cc2)CC1 (centres undefined) [Atovaquone] (54.5185 µM),0.493
9,COc1cc(Cc2cnc(N)nc2N)cc(OC)c1OC [Trimethoprim] (68.8884 µM),0.486
10,NC[C@H]1O[C@H](O[C@H]2[C@H](O)[C@@H](O[C@H]3O[C@H](CO)[C@@H](O)[C@H](N)[C@H]3O)[C@H](N)C[C@@H]2N)[C@H](N)C[C@@H]1O [Tobramycin (free base)] (42.7786 µM),0.469
11,CN1CCN(C2=Nc3cc(F)ccc3Cc3ccccc32)CC1 [Fluperlapine] (64.6434 µM),0.512
12,O=P(O)(O)C(O)(Cn1ccnc1)P(=O)(O)O [Zoledronic acid] (73.5045 µM),0.486
13,COc1cc2nc(N(C)CCCNC(=O)C3CCCO3)nc(N)c2cc1OC (centres undefined) [Alfuzosin] (51.3611 µM),0.523
14,CC[C@@]1(O)C(=O)OCc2c1cc1n(c2=O)Cc2cc3c(CN(C)C)c(O)ccc3nc2-1 [Topotecan] (47.4544 µM),0.481
15,COC(=O)C1=C(C)NC(C)=C(C(=O)OC)C1c1ccccc1[N+](=O)[O-] [Nifedipine] (57.7463 µM),0.551
16,CC(=O)O[C@]1(C(C)=O)CC[C@H]2[C@@H]3C=C(Cl)C4=CC(=O)CC[C@]4(C)[C@H]3CC[C@@]21C [Chlormadinone acetate] (44.5442 µM),0.577
17,NS(=O)(=O)Cc1noc2ccccc12 [Zonisamide] (94.238 µM),0.51
18,CCOC(=O)C1=C(C)NC(C)=C(C(=O)OC)C1c1cccc([N+](=O)[O-])c1 (centres undefined) [Nitrendipine] (55.4985 µM),0.472
19,CN(C/C=C/C#CC(C)(C)C)Cc1cccc2ccccc12 [Terbinafine HCl] (68.6247 µM),0.5
20,COc1ccc2c(c1)c(CC(=O)OCC(=O)O)c(C)n2C(=O)c1ccc(Cl)cc1 [Acemetacin] (48.0961 µM),0.489

row,SMILES,fraction of cells in G1 phase
1,CC(C(=O)O)c1cccc(Oc2ccccc2)c1 (centres undefined) [Fenoprofen] (82.5501 µM),0.502
2,COc1cc(C(=O)OCCCN2CCCN(CCCOC(=O)c3cc(OC)c(OC)c(OC)c3)CC2)cc(OC)c1OC [Dilazep] (33.074 µM),0.47
3,CC1(C)S[C@@H]2[C@H](NC(=O)[C@H](N)c3ccc(O)cc3)C(=O)N2[C@H]1C(=O)O [Amoxicillin] (54.7345 µM),0.457
4,COc1ccc2[nH]c([S@@+]([O-])Cc3ncc(C)c(OC)c3C)nc2c1 [Esomeprazole potassium] (57.9 µM),0.522
5,Cc1c(Cl)cccc1Nc1ccccc1C(=O)O [Tolfenamic acid] (76.4204 µM),0.53
6,NS(=O)(=O)c1cc(C(=O)O)c(NCc2ccco2)cc1Cl [Furosemide] (60.4688 µM),0.459
7,CC(C)(CO)[C@@H](O)C(=O)NCCC(=O)O [Pantothenic acid] (91.2244 µM),0.484
8,O=C1CN2Cc3c(ccc(Cl)c3Cl)N=C2N1 [Anagrelide] (78.0967 µM),0.469
9,OCc1cc(C(O)CNCCCCCCOCCCCc2ccccc2)ccc1O (centres undefined) [Salmeterol] (48.1257 µM),0.472
10,CN(C)CCOC(c1ccccc1)c1ccccc1 [Diphenhydramine HCl] (78.3199 µM),0.446
11,COc1ccc2cc(CCC(C)=O)ccc2c1 [Nabumetone] (87.6065 µM),0.535
12,c1ccc([C@H]2CN3CCSC3=N2)cc1 [Levamisole HCl] (97.8973 µM),0.488
13,COc1ccc2cc([C@H](C)C(=O)O)ccc2c1 [Naproxen] (86.8561 µM),0.514
14,COC(=O)Nc1nc2cc(Sc3ccccc3)ccc2[nH]1 [Fenbendazole] (66.8106 µM),0.421
15,COc1ccc2[nH]c([S+]([O-])Cc3ncc(C)c(OC)c3C)nc2n1 (centres undefined) [Tenatoprazole] (57.7349 µM),0.486
16,O=C(O)c1cc(=O)c2c(OCC(O)COc3cccc4oc(C(=O)O)cc(=O)c34)cccc2o1 [Disodium cromoglycate] (39.0365 µM),0.529
17,Cc1nccn1CC1CCc2c(c3ccccc3n2C)C1=O (centres undefined) [Ondansetron] (68.1729 µM),0.463
18,O=C(c1ccc(F)cc1)C1CCN(CCn2c(=O)[nH]c3ccccc3c2=O)CC1 [Ketanserin tartrate] (50.5769 µM),0.475
19,COCCOC(=O)C1=C(C)NC(C)=C(C(=O)OC/C=C/c2ccccc2)C1c1cccc([N+](=O)[O-])c1 (centres undefined) [Cilnidipine] (40.6064 µM),0.494
